# Only some compounds are listed: those with a hit (about 12% of all), similar ones and a draw of the others.
# G9a block = blocks human histone lysine methyltransferase G9a; Q96KQ7; G9a H3K9 monomethylation, AlphaScreen, 2 h; Potency, µM (highest dose often 102 µM), actives largely listed as inhibitors; actives 8.8% (n = 350,000); AID 504332; note: nearly all actives have a fitted effect of over 75% in size
# Target sequence (Q96KQ7 913-1193 limits assumed): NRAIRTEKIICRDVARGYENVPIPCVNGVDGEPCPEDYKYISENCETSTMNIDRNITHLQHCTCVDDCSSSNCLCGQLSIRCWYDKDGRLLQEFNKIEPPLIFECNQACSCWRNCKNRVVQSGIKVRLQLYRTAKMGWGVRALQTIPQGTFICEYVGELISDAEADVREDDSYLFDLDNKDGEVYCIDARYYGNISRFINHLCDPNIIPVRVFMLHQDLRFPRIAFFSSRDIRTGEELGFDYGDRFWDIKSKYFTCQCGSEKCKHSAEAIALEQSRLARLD
#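 Chemiluminescent proximity detection of H3K9 monomethylation, read after 10 min bead incubation in the dark. Reaction: 20 nM G9a, 500 nM biotin-H3K9 peptide, 20 uM SAM cofactor, 2 h, room temperature, following 15 min enzyme-compound preincubation.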
# Sfp inh = Sfp phosphopantetheinyl transferase inhibition; Q9F4F7; Biochemical Sfp PPTase activity, qHTS; Potency, µM, hits mostly inhibitors; actives 3.5% (n = 310,000); AID 1490;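 note: the enzyme is Sfp with the accession as filed and its product quenches rhodamine fluorescence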
#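 Fluorescence-quenching assay: 15 nM Sfp-PPTase preincubated 15 min at room temperature with compound, then 5 uM rhodamine-CoA and 12.5 uM BHQ-2-labelled YbbR peptide added. Fluorescence (ex 525/em 598 nm) read at start and after 30 min; difference gives rate.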
# HP1b binding inh = inhibitors of HP1-beta chromodomain binding to methylated histone tails. P83916. AlphaScreen HP1-beta / biotin-H3K9me3 peptide binding. Potency, µM (doses to about 114 µM), actives largely listed as inhibitors. actives 0.56% (n = 390,000). AID 540317; note: nearly all actives have a fitted effect of over 70% in size
# Target sequence (P83916 whole entry, looked up): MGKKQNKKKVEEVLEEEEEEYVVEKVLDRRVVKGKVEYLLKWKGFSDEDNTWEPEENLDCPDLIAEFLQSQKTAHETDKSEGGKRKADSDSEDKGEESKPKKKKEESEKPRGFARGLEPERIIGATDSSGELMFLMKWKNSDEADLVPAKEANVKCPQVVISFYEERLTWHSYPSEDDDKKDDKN
#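 Compound inhibition of the preformed complex between 50 nM HP1-beta and 50 nM biotinylated H3K9me3 peptide was read by AlphaScreen. Buffer was PBS pH 7.4 with 0.01% Tween-20. Incubations ran 30 min at room temperature, with 10 ug/mL donor/acceptor beads.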
# JMJD2A Tudor inh = JMJD2A Tudor domain (human) inhibition; O75164; actives 4.4% (n = 390,000); Potency, µM (doses to about 114 µM), most hits filed as inhibitors; AlphaScreen JMJD2A-Tudor / H3K4me3 peptide binding; note: nearly all actives have a fitted effect of over 50% in size
# PLK1 PBD block = blocks phosphopeptide binding to human PLK1 polo-box domain; Plk1 PBD binding of FITC phosphopeptide, fluorescence polarization; Potency, µM, most hits filed as inhibitors; actives 2.8% (n = 360,000); note: series mostly up to about 57 µM; nearly all actives have a fitted effect of over 65% in size
# BAZ2B block = inhibitors of human BAZ2B bromodomain | AlphaScreen BAZ2B-H3K14Ac peptide displacement | Potency, µM (doses to about 114 µM), usual class: inhibitors | actives 4.4% (n = 360,000); note: nearly all actives have a fitted effect of over 60% in size
#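 AlphaScreen displacement of biotin-H3(5-23)K14Ac peptide (50 nM final) from BAZ2B (50 nM final) in PBS pH 7.4, 0.01% Tween-20; complex preformed 30 min RT, then compounds (top 110 uM) 30 min RT, beads 20 min dark.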
# Hits are given with their value; - = inactive; ? = inconclusive; . = no result given; ! = a repeat was not active; [ ] = dose if it differs, or a comment. Calls come from the whole dose curve; as a rule, active = well fitted curve in the direction sought with a large enough effect; inconclusive = small, poorly fitted or top-dose-only effect, or another doubt; inactive = no such curve, though single readings can be large; an effect the other way counts as inactive or inconclusive.
SMILES,G9a block,Sfp inh,HP1b binding inh,JMJD2A Tudor inh,PLK1 PBD block,BAZ2B block
CCOCC(=O)Nc1nc2ccc(OCC)cc2s1,-[12.7 µM],-,-,-,-,-
O=S(=O)(c1ccc(F)cc1)N1CCN(S(=O)(=O)c2cc(F)ccc2F)CC1,-[0.501 µM],-,-,?,21µM,-
Cc1ccc2nc(N(CCCN(C)C)C(=O)c3ccc(Br)s3)sc2c1,?,-,-,-,-,-
O=[N+]([O-])c1ccc(NNS(=O)(=O)c2cc(Cl)ccc2Cl)nc1,-[0.501 µM],35.5µM,-,-,?,-
Cc1ccc(C)c(NC(=O)CSc2nncn2C)c1,-,-,-,-,-,-
O=C1c2ccccc2C(=O)N1c1cccc(N2C(=O)c3ccccc3C2=O)n1,.,.,-,-,.,.
C/C(=N\Nc1ccc(Cl)c(C(=O)O)c1)c1ccc2c(c1)OCO2,4.5µM,-,-,-,-,?
CS(=O)(=O)NCCNc1ccc(C(F)(F)F)cc1[N+](=O)[O-],-,-,-,-,-,-
CCCCCC(=O)Nc1ccccc1N1CCN(c2ccccc2)CC1,-,-,-,-,-,-
c1ccc(-c2cn3ccccc3n2)cc1,.,.,-,-,-,.
Cc1ccc2nc(SCC(=O)c3c(N)n(C)c(=O)n(C)c3=O)[nH]c2c1,0.89µM,-,-,-,-,?
CCCCC(=O)NC(=S)NNC(=O)CCc1ccccc1,31.6µM,-,-,-,?,-
O=S(=O)(NCCN1CCOCC1)c1cccs1,40µM,-,-,-,-,-
CCN(Cc1cnn(C)c1)C(=O)c1cc(COc2ccc(F)cc2F)on1,-,-,-,-,-,-
Cc1ccc(NNC(=O)c2ccno2)cc1Cl,8.91µM,-,-,-,-,-
CC(C)(C)C(=O)CNCC(=O)C(C)(C)C,40µM,-,-,-,-,-
CCCCNC(=O)C(CC)Sc1nc2ccccc2c(=O)n1CCc1ccc(OC)c(OC)c1 (stereo not given),-,.,-,-,.,-
O=C(Cn1c(=O)nc(-c2ccccc2)c2ccccc21)NCc1ccc(Cl)cc1,-[12.7 µM],.,-,-,.,-
CCNC(=O)C1(C)CCN(C(=O)C(c2ccccc2)c2ccccc2)C1 (stereo not given),.,.,.,.,-,.
O=C(NNC(=O)c1ccccc1O)c1cc2ccccc2o1,-[0.501 µM],.,-,-,-,-
O=C(CSc1nc2cccnc2n1Cc1ccccc1)N1CCCC1,-,-,?,32µM,30µM,-
Cc1ccc(S(=O)(=O)NNC(=O)C(=O)NNS(=O)(=O)c2ccc(C)cc2)cc1,-,-,-,35µM,-,-
COc1ccc(CCNC(=O)c2nnn(CC(=O)Nc3cccc(F)c3)c2N)cc1OC,44.7µM,-,-,?,-,50.1µM
CCCNc1[nH]c(=O)n(C)c(=O)c1N=O,40µM,-,-,50µM,-,-
COc1ccc(N/N=C(\C=N\O)C(=O)c2ccc(OC)cc2)cc1,50µM,-,-,?,-,40µM
SMILES,G9a block,Sfp inh,HP1b binding inh,JMJD2A Tudor inh,PLK1 PBD block,BAZ2B block
O=C(N/N=C/c1cccc2ccccc12)c1cccs1,-,-,-,-,-,-
COc1ccc(-c2noc(CNC(=O)CCN3C(=O)[C@H]4CC=CC[C@H]4C3=O)n2)cc1,.,-,-,-,-,-
CN(C)CCCN(C(=O)c1ccco1)c1nc2c(F)cc(F)cc2s1,-,-,-,-,-,-
CCOC(=O)c1c(NC(=O)c2ccc(S(=O)(=O)N3CCC(C)CC3)cc2)sc2c1CCN(CC)C2,-,.,-,-,.,-
CN(C)c1ccc(/C=C2\C(=N)N3N=C(CC(=O)N4CCCC4)SC3=NC2=O)cc1Br,-,-,-,-,-,-
Cc1nc2scc(-c3cccs3)c2c(=O)[nH]1,?,45µM,-,-,?,-
COc1ccc(/C(O)=C2/C(=O)C(=O)N(CC3CCCO3)C2c2ccc(O)c(OC)c2)cc1 (stereo not given),50µM,-,-,-,-,-
Clc1cccc(CSc2ccc(-c3cccs3)nn2)c1,-,.,-,-,.,-
COC(=O)c1cc(NS(=O)(=O)c2ccc3c(c2)OCCO3)ccc1Cl,-,.,-,-,.,-
CC(C)Sc1ccccc1C(=O)Nc1ccc2c(c1)n(C)c(=O)n2C,6.31µM,-,-,-,-,56.2µM
Cc1cc[n+](-c2[nH]c(=O)sc2/C=N/N=C(\[O-])c2ccncc2)cc1C,-,?,-,-,-,?
O=C(CSc1nnc(-c2ccccn2)n1-c1ccc(Cl)cc1)Nc1ccc2c(c1)OCO2,14µM,-,-,-,-,?
COc1ccc(N2C=C3C(=O)C(C)(OC(=O)C4CCCC4)C(=O)C=C3C=C2c2ccsc2)cc1 (stereo not given),.,-,.,.,.,.
N[C@@H](COP(=O)(O)O)C(=O)O,-,40µM!,.,.,.,.
CC(C)Cc1nnc(NC(=O)C2CCCC2)s1,-,-,-,-,-,-
CC1CCCCN1C(=O)COC(=O)c1cccc(NS(=O)(=O)c2ccccc2)c1 (stereo not given),56.2µM,.,-,-,-,-
Cc1ccc(N2CC(C(=O)Nc3c4c(nn3C(C)(C)C)CS(=O)(=O)C4)CC2=O)cc1 (stereo not given),?,-,-,-,-,-
CN1CCc2c(sc3c2c(=O)n(-c2ccccc2)c2n[nH]c(=S)n32)C1,5.01µM,39.8µM,-,39.8µM,-,-
CC1CC2=C(NC(=S)NC2c2ccc(F)cc2)/C(=C/c2ccc(F)cc2)C1 (stereo not given),25µM,-,-,-,?,?
S=c1[nH]nc(Cn2nnc3ccccc32)n1-c1ccccc1,32µM,-,-,6.3µM,-,-
CN(C)S(=O)(=O)c1cccc(C(=O)Nc2cc(S(=O)(=O)N3CCOCC3)ccc2N2CCCC2)c1,.,.,?,-,5.3µM,.
CS(=O)(=O)c1ccc2nc(NC(=O)CN3CCN(Cc4ccccc4)CC3)sc2c1,12.6µM,-,-,?,-,-
Nc1ccccc1Nc1cc(-c2ccccc2)nn1-c1cccc(Cl)c1,?,-,45µM,20µM,-,11µM
Cc1ccc(C)c2[nH]c(=O)c(CCNC(=O)c3ccc(Br)o3)cc12,.,.,-,-,-,.
CC(C)CN1C(=O)NC(NS(=O)(=O)c2ccc(N)cc2)(C(F)(F)F)C1=O (stereo not given),-,-,-,-,21µM,-
O=C(O)c1ccc(NC(=S)NC(=O)c2ccc(-c3ccccc3)cc2)cc1,17.8µM,?,?,?,?,?
Cc1ccc(N)c(Cl)c1,.,-,.,.,.,.
COc1ccc(/C(O)=C2/C(=O)C(=O)N(CCCN(C)C)C2c2ccc(C)o2)cc1Cl (stereo not given),44.7µM,89.1µM,.,.,.,-
CCCOCC1CC2(SC(=Nc3ccc(C)cc3)NC2=O)C(=O)O1 (stereo not given),-[12.7 µM],-,-,-[11.4 µM],26.7µM,-
S=c1[nH]nc(-c2ccncc2)n1/N=C/C(Cl)=C\c1ccccc1,.,?,-,18µM,6.7µM,50µM

# Screens: PubChem, National Center for Advancing Translational Sciences (NCATS)
